# Records with an inconclusive call do not appear. Calls of active or inactive are those of the source. Unless noted, calls come from the whole dose curve; as a rule, active = well fitted curve in the direction sought with a large enough effect; inconclusive = small, poorly fitted or top-dose-only effect, or another doubt; inactive = no such curve, though single readings can be large; an effect the other way counts as inactive or inconclusive.
# Columns and labels:
# [1] = target: Glucocorticoid receptor (Homo sapiens) (UniProt P04150); test: GR-GFP Redistribution (AID 450;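 active = compounds whose dose series gives a full or clear partial fitted curve of increased nuclear translocation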; note: potency is the fitted concentration of half-maximal effect); details: U2OS GR-GFP nuclear translocation, laser cytometry, 2 h
# [2] = target: Glucocorticoid receptor (Homo sapiens) (UniProt P04150); test: GR-EFC Redistribution (AID 451; calls by dose curve; note: potency is the fitted concentration of half-maximal effect); details: CHO-K1 GR-EFC translocation, beta-gal luminescence, 2 h
# In short: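 CHO-K1 cells stably expressing nuclear-localized β-gal enzyme acceptor and GR fused C-terminally to the enzyme donor fragment; ligand-driven nuclear translocation restores β-gal by complementation. Compounds titrated up to 46 uM final, 2 h at 37 °C; luminescence read.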
# [3] = qHTS Assay for Lipid Storage Modulators (AID 1519; calls by dose curve); details: Drosophila S3 cells, BODIPY lipid droplet/cell ratio, laser cytometry, cells loaded with oleic acid; for activity change, negative = inhibition: at 57.5 µM (top of the series)
# In short: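 Cells seeded at 5,000 per well were treated with compounds over a concentration series and loaded with oleic acid (400 uM, as added). Lipid droplet fluorescence (488 nm excitation, 500-530 nm channel) was read by laser-scanning cytometry and normalized to 20 uM Triacsin C.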
# [4] = target: Ubiquitin carboxyl-terminal hydrolase 1 (Homo sapiens) (UniProt O94782); test: Inhibitors of USP1/UAF1: Pilot qHTS (AID 504865); details: purified USP1/UAF1, Ub-rhodamine cleavage fluorescence; series mostly up to 54.9 µM; note: nearly all actives have a fitted effect of over 35% in size; note: potency is the fitted concentration of half-maximal effect
# In short: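 1nM USP1/UAF1 + cpd, 15 min RT; start w/ Ub-Rho 150nM final; kinetic FL 480/540 nm, 6 reads q60 s. Buffer 50mM HEPES pH 7.8, 0.5mM EDTA, 1mM TCEP, 0.01% Tween-20, 0.1 mg/ml BSA.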
# [5] = target: Rap guanine nucleotide exchange factor 3 (Homo sapiens) (UniProt O95398); test: Confirmatory qHTS for antagonist of cAMP-regulated guanine nucleotide exchange factor 3 (EPAC1) (AID 1645880); details: EPAC1 Rap1B-BODIPY-GDP exchange, fluorescence; series mostly up to 115 µM; note: nearly all actives have a fitted effect of over 55% in size; note: potency is the fitted concentration of half-maximal effect;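 for activity, negative = inhibition: plate controls were DMSO only for no effect and full effect of the ATA control for full effect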
# In short: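 Released BODIPY-GDP fluoresces less than Rap1-bound BODIPY-GDP; the signal is followed at 480/540 nm at 5-min intervals over 30 min, after 5 min at room temperature. Reactions contain 100 nM EPAC1, 250 nM RAP1B-BODIPY-GDP and 50 uM GDP; results are normalized to ATA and DMSO.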
# [6] = target: Rap guanine nucleotide exchange factor 3 (Homo sapiens) (UniProt O95398); test: Confirmatory qHTS for agonist of cAMP-regulated guanine nucleotide exchange factor 3 (EPAC1) (AID 1645881); details: EPAC1 Rap1B BODIPY-GDP exchange fluorescence; series mostly up to 154 µM;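 note: EPAC1 catalysed release of BODIPY-GDP from Rap1B seen as fluorescence loss; 100% = effect of cAMP agonist control; nearly all actives have a fitted effect of over 75% in size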
# [7] = target: Rap guanine nucleotide exchange factor 4 (Homo sapiens) (UniProt Q8WZA2); test: Confirmatory qHTS for agonist of cAMP-regulated guanine nucleotide exchange factor 4 (EPAC2) (AID 1645884); details: EPAC2 GEF activity, Rap1B-BODIPY-GDP fluorescence; series mostly up to 154 µM;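 note: nucleotide exchange releases bodipy-GDP from Rap1 and this lowers its fluorescence; % is set by controls: 0 for no effect and ±100 for the full control effect; nearly all actives have a fitted effect of over 65% in size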
# [8] = target: Cytochrome P450 3A4 (Homo sapiens) (UniProt P08684); test: qHTS Assay for Inhibitors and Substrates of Cytochrome P450 3A4 (AID 884); details: recombinant CYP3A4, Luciferin-PPXE luminescence; series mostly up to 57.1 µM; note: potency is the fitted concentration of half-maximal effect; nearly all actives have a fitted effect of over 50% in size
# In short: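 Luminescent readout of luciferin produced by CYP3A4 (20 nM) dealkylation of Luciferin-PPXE, 25 uM (its KM). NADPH-driven reaction ran 60 min at RT after 10 min compound preincubation; data scaled to 57 uM ketoconazole as 100% inhibition.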
# [9] = target: Cytochrome P450 3A4 (Homo sapiens) (UniProt P08684); test: qHTS Assay for Activators of Cytochrome P450 3A4 (AID 885); details: recombinant CYP3A4, Luciferin-PPXE luminescence, 60 min; series mostly up to 57.1 µM; note: nearly all actives have a fitted effect of over 65% in size
# In short: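 Human CYP3A4 dealkylates Luciferin-PPXE to luciferin, which luciferase detection converts to light. Substrate was at its KM (25uM), buffer 200mM KPO4, reaction 60 min at RT.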
# [10] = Confirmation and Secondary Assay for Modulators of Hemoglobin Beta Chain Splicing at IVS2 654 locus (AID 910); details: HeLa EGFP-654 splicing reporter, GFP fluorescence, 48 h; series mostly up to 38.3 µM;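 note: per-well total GFP intensity by laser scanning cytometry after 2-day treatment; % of control where 0% means no effect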
# In short: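 HeLa cells stably carrying EGFP interrupted by mutant beta-globin IVS2-654 intron (CMV-driven) were treated with compound for 2 days at 37C; corrected splicing was scored as total peak GFP intensity per well (488 nm excitation, 500-520 nm emission).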
# [11] = Confirmation and Secondary Assay for Modulators of Hemoglobin Beta Chain Splicing at IVS2 705 locus (AID 930); details: HeLa EGFP-705 splicing reporter, GFP fluorescence, 48 h; series mostly up to 38.3 µM;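 note: HeLa cells stably expressing the EGFP-705 splicing reporter; GFP fluorescence per well restored by corrected splicing of the IVS2-705 intron in EGFP; % of control where 0% means no effect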
# In short: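 Assay measures total GFP intensity per well in HeLa EGFP-705 cells after 2 days with compound; mis-splicing normally truncates EGFP, so fluorescence indicates corrected splicing.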
# [12] = target: Rap guanine nucleotide exchange factor 4 (Homo sapiens) (UniProt Q8WZA2); test: Confirmatory qHTS for antagonist of cAMP-regulated guanine nucleotide exchange factor 4 (EPAC2) (AID 1645885); details: EPAC2 Rap1B-BODIPY-GDP exchange fluorescence, biochemical; series mostly up to 114 µM; note: nearly all actives have a fitted effect of over 25% in size; note: potency is the fitted concentration of half-maximal effect
# [13] = target: Lysosomal acid glucosylceramidase (Homo sapiens) (UniProt P04062); test: Glucocerebrosidase-p2 (AID 348; in the data active = potency below about 10 µM; note: potency is the fitted concentration of half-maximal effect); details: purified GBA, blue fluorogenic substrate, 40 min
# In short: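 Normal human glucocerebrosidase (0.2 nM) with blue fluorogenic substrate (80 uM final) in citrate/phosphate pH 5.9 with 10mM sodium taurocholate, 0.01% tween-20; 40 min RT, NaOH/glycine stop; fluorescence Ex 365/Em 440; AC50 from a titration from 0.6 nM upwards.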
# [14] = target: Cytochrome P450 1A2 (Homo sapiens) (UniProt P05177); test: p450-cyp1a2 (AID 410; calls by dose curve; note: potency is the fitted concentration of half-maximal effect); details: recombinant CYP1A2, luciferin-ME demethylation, luminescence; series mostly up to 57 µM
# In short: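 Luminescent demethylation readout: Luciferin-ME (100uM, equal to Km) turned over by 20nM CYP1A2 for 60 min at room temperature after NADPH regeneration addition, following 10 min compound preincubation. Normalization used 57 uM furafylline as full inhibition.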
# [15] = NFAT Signaling Pathway (AID 444; active = well fitted curve in either direction with a large enough effect, not every such curve was filed as active;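 note: carbachol stimulus at about its EC50 of 1 µM final; % is set by controls: 0 for no effect and ±100 for the full control effect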); details: Jurkat NFAT-bla M1, carbachol, beta-lactamase ratio, 5 h; at 7.69 µM (top of the series) unless noted
# In short: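 Jurkat cells carrying an NFAT-driven β-lactamase reporter and co-transfected muscarinic M1 receptor were treated with compound plus carbachol (1 uM final, an EC50 level) for 5 h at 37 °C. CCF4 loading followed for 1 h at RT; 460/530 nm ratio gave %activity.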
# [16] = Stat Signaling Pathway (AID 446; active = well fitted curve in either direction with a large enough effect, not every such curve was filed as active;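 note: ME-180 cervical cancer cells given 40 pM IL-6 alongside compound; SIE-controlled beta-lactamase reporter measured as 460/530 nm FRET emission ratio; % is set by controls: 0 for no effect and ±100 for the full control effect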); details: ME-180 SIE beta-lactamase reporter, IL-6 stimulated, 5 h; at 7.69 µM (top of the series) unless noted
# In short: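 Normalization used AC90 stimulation (300 pM IL-6) and AC90 inhibition (125 nM pan-JAK inhibitor at 40 pM IL-6). The underlying signal is SIE-driven beta-lactamase in ME-180 cells after 5 h IL-6 exposure with compound.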
# [17] = target: Mitogen-activated protein kinase 10 (Mus musculus) (UniProt Q61831); test: JNK3 AlphaScreen Assay (AID 530; active = well fitted curve in either direction with a large enough effect, not every such curve was filed as active;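 note: kinase came from lysate of stimulated human HepG2 cells; signal reports phosphorylation of biotinylated GST-cJun 1-79 at Ser73 with 10 µM ATP; % is set by controls: 0 for no effect and ±100 for the full control effect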); details: JNK3 lysate, c-Jun phosphorylation; series mostly up to 57.1 µM
# In short: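 Phosphorylation of biotinylated GST-cJun(1-79) at Ser73 is measured by AlphaScreen proximity luminescence. Enzyme is JNK3 in HepG2 lysates activated with interleukin-1beta and tumor necrosis factor alpha; ATP is 10 uM final.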
# [18] = AP1 Signaling Pathway (AID 357; active = well fitted curve in either direction with a large enough effect, not every such curve was filed as active;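 note: ME-180 reporter cells stimulated with EGF at its EC50 level; % is set by controls: 0 for no effect and ±100 for the full control effect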); details: ME-180 (cervical carcinoma) AP-1-bla reporter, EGF-induced, beta-lactamase ratio, 5 h; at 7.69 µM (top of the series) unless noted
# In short: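 Beta-lactamase reporter under AP-1 response element, ME-180 background. Stimulus: EC50 EGF. Compound exposure 5 h, 37 °C. Detection: CCF4, 2.5 h RT, 460/530 nm. Values: AC50 from titration.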
# [19] = target: 3',5'-cyclic-AMP phosphodiesterase 4B (Homo sapiens) (UniProt Q07343); test: qHTS Assay for Inhibitors of PDE-IV (AID 607; active = well fitted activation curve with a large enough effect in the main read-out, with a control signal flat, not every such curve was filed as active; note: % of control where 0% means no effect); details: HEK293 ACTOne CNG channel cells, membrane potential fluorescence; series mostly up to 22.9 µM
# In short: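 HEK293 ACTOne cells with CNG channel (1000/well), endogenous PDE4; membrane potential dye, compounds up to 22.9 uM final. Fluorescence Ex 535/Em 590; RO 20-1724 (100 uM final) as reference.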
# [20] = measured here: cell count channel max response
# [21] = measured here: lipid channel max response
# Sequence of Lysosomal acid glucosylceramidase (Homo sapiens) (P04062 whole entry, looked up): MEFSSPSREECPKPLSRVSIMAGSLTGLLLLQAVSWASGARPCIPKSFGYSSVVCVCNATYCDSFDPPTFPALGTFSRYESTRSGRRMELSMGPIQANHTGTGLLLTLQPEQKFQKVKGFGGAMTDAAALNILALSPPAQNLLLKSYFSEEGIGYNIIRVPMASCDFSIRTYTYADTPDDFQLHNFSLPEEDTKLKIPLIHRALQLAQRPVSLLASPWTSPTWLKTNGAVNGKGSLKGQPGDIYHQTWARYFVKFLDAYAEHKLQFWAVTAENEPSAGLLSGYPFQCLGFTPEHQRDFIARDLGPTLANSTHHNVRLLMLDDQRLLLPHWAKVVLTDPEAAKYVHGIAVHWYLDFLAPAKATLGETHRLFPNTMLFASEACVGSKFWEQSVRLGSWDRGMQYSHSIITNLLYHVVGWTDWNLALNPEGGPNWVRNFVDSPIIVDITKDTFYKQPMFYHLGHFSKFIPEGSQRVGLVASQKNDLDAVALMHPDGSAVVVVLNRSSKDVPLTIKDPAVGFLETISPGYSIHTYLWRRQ
# Sequence of Glucocorticoid receptor (Homo sapiens) (P04150 whole entry, looked up, the tested form may be a part): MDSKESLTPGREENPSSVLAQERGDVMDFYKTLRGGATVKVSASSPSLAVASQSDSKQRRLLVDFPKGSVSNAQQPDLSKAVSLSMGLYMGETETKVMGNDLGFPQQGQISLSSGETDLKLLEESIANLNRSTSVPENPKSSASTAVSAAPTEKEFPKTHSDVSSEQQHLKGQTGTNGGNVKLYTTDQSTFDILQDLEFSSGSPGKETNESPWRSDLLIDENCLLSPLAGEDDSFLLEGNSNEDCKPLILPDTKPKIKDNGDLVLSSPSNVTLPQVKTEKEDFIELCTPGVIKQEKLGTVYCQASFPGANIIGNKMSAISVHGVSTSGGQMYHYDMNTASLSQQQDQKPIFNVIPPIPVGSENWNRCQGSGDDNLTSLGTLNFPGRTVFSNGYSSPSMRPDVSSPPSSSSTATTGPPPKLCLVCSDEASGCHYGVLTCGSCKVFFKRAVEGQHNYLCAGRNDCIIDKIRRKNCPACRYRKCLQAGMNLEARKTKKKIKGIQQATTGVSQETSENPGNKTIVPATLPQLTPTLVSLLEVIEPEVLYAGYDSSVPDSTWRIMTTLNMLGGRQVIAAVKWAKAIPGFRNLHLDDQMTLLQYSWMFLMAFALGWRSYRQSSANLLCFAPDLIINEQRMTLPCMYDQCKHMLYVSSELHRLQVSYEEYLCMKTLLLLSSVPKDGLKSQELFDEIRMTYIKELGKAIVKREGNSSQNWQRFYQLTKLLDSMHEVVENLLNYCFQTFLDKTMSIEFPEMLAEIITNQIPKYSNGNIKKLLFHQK
# Sequence of Cytochrome P450 1A2 (Homo sapiens) (P05177 whole entry, looked up): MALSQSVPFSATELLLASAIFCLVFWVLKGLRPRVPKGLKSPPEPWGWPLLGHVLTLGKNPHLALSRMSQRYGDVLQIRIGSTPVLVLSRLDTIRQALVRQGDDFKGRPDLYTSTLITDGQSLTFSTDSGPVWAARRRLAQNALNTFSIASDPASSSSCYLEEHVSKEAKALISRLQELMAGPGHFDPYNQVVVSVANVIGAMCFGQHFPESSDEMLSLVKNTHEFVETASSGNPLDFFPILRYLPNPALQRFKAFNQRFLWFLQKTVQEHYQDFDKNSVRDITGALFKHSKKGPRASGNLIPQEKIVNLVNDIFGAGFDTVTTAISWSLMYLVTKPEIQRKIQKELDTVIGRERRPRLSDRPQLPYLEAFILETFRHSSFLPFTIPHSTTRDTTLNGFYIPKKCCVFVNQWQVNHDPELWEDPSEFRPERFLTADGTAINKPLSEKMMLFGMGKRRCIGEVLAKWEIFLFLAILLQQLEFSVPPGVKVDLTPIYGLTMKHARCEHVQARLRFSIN
# Sequence of Rap guanine nucleotide exchange factor 4 (Homo sapiens) (Q8WZA2 whole entry, looked up): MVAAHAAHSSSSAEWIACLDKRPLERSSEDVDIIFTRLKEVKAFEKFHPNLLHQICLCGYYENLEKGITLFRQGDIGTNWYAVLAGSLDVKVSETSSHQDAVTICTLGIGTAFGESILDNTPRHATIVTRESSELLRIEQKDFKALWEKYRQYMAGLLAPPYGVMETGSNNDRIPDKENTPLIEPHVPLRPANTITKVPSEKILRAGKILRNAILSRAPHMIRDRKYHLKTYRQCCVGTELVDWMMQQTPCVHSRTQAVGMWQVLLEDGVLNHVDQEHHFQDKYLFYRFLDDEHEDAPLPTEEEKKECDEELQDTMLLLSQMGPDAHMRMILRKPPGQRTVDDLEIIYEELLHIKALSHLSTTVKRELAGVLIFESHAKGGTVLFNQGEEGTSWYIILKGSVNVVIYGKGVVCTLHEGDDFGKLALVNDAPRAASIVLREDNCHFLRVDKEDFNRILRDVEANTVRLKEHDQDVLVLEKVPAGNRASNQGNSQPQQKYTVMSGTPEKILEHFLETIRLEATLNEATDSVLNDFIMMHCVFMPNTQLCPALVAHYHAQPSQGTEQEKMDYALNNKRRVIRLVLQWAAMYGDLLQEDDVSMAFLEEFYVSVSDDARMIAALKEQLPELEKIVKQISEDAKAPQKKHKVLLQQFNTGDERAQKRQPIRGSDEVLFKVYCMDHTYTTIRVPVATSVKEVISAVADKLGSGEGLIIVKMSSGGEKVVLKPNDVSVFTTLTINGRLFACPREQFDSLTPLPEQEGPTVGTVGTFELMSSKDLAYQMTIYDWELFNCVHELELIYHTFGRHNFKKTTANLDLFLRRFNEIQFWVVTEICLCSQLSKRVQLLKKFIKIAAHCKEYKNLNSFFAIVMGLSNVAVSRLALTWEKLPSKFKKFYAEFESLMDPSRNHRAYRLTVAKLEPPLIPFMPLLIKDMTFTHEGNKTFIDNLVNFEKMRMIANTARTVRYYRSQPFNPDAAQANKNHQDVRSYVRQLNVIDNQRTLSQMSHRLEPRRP
# Sequence of Ubiquitin carboxyl-terminal hydrolase 1 (Homo sapiens) (O94782 whole entry, looked up): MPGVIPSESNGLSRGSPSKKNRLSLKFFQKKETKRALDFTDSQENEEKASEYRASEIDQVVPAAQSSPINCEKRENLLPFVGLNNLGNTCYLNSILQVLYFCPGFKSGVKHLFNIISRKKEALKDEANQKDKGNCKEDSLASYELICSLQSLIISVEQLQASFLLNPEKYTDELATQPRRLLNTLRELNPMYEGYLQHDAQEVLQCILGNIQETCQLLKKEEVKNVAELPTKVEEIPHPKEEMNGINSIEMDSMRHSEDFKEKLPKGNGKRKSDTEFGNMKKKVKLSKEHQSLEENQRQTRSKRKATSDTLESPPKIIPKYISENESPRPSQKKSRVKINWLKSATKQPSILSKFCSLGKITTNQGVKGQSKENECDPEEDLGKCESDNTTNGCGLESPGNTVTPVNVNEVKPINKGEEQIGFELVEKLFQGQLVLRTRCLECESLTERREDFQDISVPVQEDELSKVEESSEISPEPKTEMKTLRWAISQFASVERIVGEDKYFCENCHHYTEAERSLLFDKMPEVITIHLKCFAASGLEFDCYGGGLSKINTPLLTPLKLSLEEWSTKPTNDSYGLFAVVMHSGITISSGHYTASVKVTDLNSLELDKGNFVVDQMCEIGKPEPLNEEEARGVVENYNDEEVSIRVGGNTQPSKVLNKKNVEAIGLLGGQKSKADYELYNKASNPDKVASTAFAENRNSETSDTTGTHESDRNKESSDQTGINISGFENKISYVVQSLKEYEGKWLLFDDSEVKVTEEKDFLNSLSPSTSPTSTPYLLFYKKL
# Sequence of Cytochrome P450 3A4 (Homo sapiens) (P08684 whole entry, looked up): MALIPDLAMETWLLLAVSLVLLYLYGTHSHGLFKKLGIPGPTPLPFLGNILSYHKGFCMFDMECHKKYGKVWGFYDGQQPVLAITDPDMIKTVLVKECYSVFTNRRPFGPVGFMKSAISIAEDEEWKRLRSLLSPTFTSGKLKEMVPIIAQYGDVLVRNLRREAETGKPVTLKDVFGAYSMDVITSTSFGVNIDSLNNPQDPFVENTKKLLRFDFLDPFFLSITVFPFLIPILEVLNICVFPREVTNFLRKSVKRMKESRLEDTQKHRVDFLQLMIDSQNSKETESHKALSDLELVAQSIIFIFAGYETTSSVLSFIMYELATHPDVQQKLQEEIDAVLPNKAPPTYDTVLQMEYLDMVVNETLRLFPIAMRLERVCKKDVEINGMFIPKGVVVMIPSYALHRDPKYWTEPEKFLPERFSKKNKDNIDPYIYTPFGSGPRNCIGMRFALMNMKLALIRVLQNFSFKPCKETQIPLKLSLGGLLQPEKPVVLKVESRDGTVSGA
# Sequence of Rap guanine nucleotide exchange factor 3 (Homo sapiens) (O95398 whole entry, looked up): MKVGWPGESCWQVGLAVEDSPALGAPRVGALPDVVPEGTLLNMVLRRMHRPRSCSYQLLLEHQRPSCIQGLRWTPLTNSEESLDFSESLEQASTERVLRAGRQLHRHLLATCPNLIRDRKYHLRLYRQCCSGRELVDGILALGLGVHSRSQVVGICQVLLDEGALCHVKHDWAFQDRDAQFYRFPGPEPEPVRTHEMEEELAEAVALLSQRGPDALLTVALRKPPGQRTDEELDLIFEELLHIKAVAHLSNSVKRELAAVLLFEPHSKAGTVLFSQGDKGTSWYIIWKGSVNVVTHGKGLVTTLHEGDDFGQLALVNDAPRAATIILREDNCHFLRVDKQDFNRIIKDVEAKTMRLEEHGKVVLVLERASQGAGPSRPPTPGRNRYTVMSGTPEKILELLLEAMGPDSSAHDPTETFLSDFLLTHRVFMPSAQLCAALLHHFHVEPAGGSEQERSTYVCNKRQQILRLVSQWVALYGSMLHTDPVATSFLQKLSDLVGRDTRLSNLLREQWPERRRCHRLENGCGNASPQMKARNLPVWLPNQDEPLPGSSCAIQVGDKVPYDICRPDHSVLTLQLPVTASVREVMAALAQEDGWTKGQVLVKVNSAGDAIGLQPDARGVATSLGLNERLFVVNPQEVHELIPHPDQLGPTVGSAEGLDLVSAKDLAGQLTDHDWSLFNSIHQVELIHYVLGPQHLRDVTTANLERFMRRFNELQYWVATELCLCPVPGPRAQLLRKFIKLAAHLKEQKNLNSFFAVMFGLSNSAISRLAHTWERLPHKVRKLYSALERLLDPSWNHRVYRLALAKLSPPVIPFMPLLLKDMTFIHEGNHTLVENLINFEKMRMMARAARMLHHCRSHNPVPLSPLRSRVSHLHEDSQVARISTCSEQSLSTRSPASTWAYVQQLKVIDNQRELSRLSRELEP
smiles,measurement,setting,value
N#C/C(=C\c1ccc(O)c(O)c1)C(=O)NCCCCc1ccccc1,Potency,[1],> 46 µM (inactive)
same,Potency,[2],> 46 µM (inactive)
same,"activity change, negative = inhibition",[3],-2.23% (inactive)
same,max response,[3]; [20],21.1%
same,max response,[3]; [21],17.3%
same,Potency,[4],35.5 µM (active)
same,Potency,[5],15.7 µM (active)
same,Potency,[6],inactive
same,Potency,[7],inactive
COC(=O)c1c(OC)cc2c(c1C)Oc1c(Cl)c(O)c(Cl)c(C)c1C(=O)O2,Potency,[8],1.58 µM (active)
same,Potency,[9],inactive
same,Potency,[10],inactive
same,outcome,[11],inactive
same,"activity change, negative = inhibition",[3],6.08% (inactive)
same,max response,[3]; [20],-4.22%
same,max response,[3]; [21],-5.08%
same,Potency,[4],56.2 µM (active)
same,Potency,[6],inactive
same,Potency,[7],inactive
same,Potency,[12],8.79 µM (active)
COc1ccccc1CNc1ncnc2ccc(-c3cccnc3)cc12,Potency,[13],> 11.4 µM (inactive)
same,Potency,[14],0.316 µM (active)
same,"activity change, negative = inhibition",[15],12.3% (inactive)
same,"activity, negative = inhibition",[16],-17.2% (inactive)
same,Potency,[1],> 46 µM (inactive)
same,Potency,[2],> 46 µM (inactive)
same,Potency,[17],inactive
same,Potency,[8],2 µM (active)
same,Potency,[9],inactive
same,Potency,[10],inactive
same,outcome,[11],inactive
same,"activity change, negative = inhibition",[3],3.28% (inactive)
same,max response,[3]; [20],-9.63%
same,max response,[3]; [21],-6.23%
same,Potency,[5],inactive
same,Potency,[6],inactive
same,Potency,[7],inactive
O=C1CC[C@@]23/C=C/C(=O)NCCCCNCCCNC(=O)/C=C/c4ccc(c2c4)OC3C1 (some centres not stated),Potency,[9],inactive
same,Potency,[10],inactive
same,outcome,[11],inactive
same,"activity change, negative = inhibition",[3],2.57% (inactive)
same,max response,[3]; [20],7.49%
same,max response,[3]; [21],1.79%
same,Potency,[4],inactive
same,Potency,[5],inactive
same,Potency,[6],inactive
same,Potency,[7],inactive
same,Potency,[12],inactive
COCCNc1ncnc2ccc(-c3ccc(N(C)C)cc3)cc12,Potency,[13],> 11.4 µM (inactive)
same,"activity change, negative = inhibition",[18],-29.4% (inactive)
same,Potency,[14],0.251 µM (active)
same,"activity change, negative = inhibition",[15],4.01% (inactive)
same,"activity, negative = inhibition",[16],-5.06% (inactive)
same,Potency,[1],> 46 µM (inactive)
same,Potency,[2],> 46 µM (inactive)
same,Potency,[17],inactive
same,Potency,[19],inactive
same,Potency,[9],inactive
same,"activity change, negative = inhibition",[3],-6.08% (inactive)
same,max response,[3]; [20],-1.3%
same,max response,[3]; [21],-8.9%
same,Potency,[4],inactive
CC1(C)[C@@H](O)CC[C@]2(C)C3C(=O)C=C4C5C[C@@](C)(C(=O)O)CC[C@]5(C)CC[C@@]4(C)[C@]3(C)CC[C@@H]12 (some centres not stated),Potency,[9],inactive
same,"activity change, negative = inhibition",[3],2.84% (inactive)
same,max response,[3]; [20],8.09%
same,max response,[3]; [21],11.1%
same,Potency,[6],inactive
same,Potency,[7],inactive
same,Potency,[12],5.55 µM (active)
COc1ccccc1-c1nc(N(C)C)c2ccccc2n1,Potency,[13],> 11.4 µM (inactive)
same,"activity change, negative = inhibition",[18],19.2% (inactive)
same,Potency,[14],0.398 µM (active)
same,"activity change, negative = inhibition",[15],-18.6% (inactive)
same,"activity, negative = inhibition",[16],31.2% (inactive)
same,Potency,[1],> 46 µM (inactive)
same,Potency,[2],> 46 µM (inactive)
same,Potency,[17],inactive
same,Potency,[19],inactive
same,Potency,[9],inactive
same,"activity change, negative = inhibition",[3],-1.18% (inactive)
same,max response,[3]; [20],4.21%
same,max response,[3]; [21],-1.67%
same,Potency,[4],inactive
O=C1C=CC2=C3c4cc(O)c(O)cc4CC3(O)COC2=C1O (configuration not stated),Potency,[8],31.6 µM (active)
same,Potency,[9],inactive
same,Potency,[10],inactive
same,outcome,[11],inactive
same,"activity change, negative = inhibition",[3],6.15% (inactive)
same,max response,[3]; [20],11.8%
same,max response,[3]; [21],21%
same,Potency,[6],inactive
same,Potency,[7],inactive

# From PubChem BioAssay (NCATS)
